Results reported in PubChem BioAssay AID588475 (Sanford-Burnham Center for Chemical Genomics, 2011).
In all, about 350,000 compounds went through this assay and about 2,100 (0.6%) were called active. Many of the other results were omitted from the sample, so actives are more common in it than they were. A number with no mark means an inactive call.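 How the source made its calls: active means inhibition of the ligand-induced calcium signal above about 50% at the single tested concentration (limit read from the data); inactive means the rest.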

Experiment: blockers of CRF-evoked CRF-R2/CRF-BP calcium response – cell-based, HEK293, calcium dye fluorescence, uHTS, primary screen (AID 588475)
Conditions: CRF-induced calcium fluorescence, at 11.8 µM, hits give high values

Compound | inhibition
CCCN1C2=C(C(=O)CCC2)C(c2ccc(O)c(Br)c2)C2=C1CCCC2=O | -18.3%
CC(C)NC(=O)CSc1ccccc1C(=O)NCc1ccc2c(c1)OCO2 | 17%
Cc1cccc(NC(=O)c2nc(S(=O)(=O)Cc3ccccc3)ncc2Cl)c1 | 45.5%
COC(=O)C1=CN(Cc2ccc(OC)cc2)C=C(C(=O)OC)C1c1ccc(O)c(OC)c1 | -26.4%
Cc1cc(C)c(C#N)c(SCS(=O)c2ccc(C(C)(C)C)cc2)n1 (centres undefined) | 1.43%
Nc1ncnc2c1ncn2[C@@H]1O[C@H](CNS(=O)(=O)c2ccc(-c3ccno3)s2)[C@@H](O)[C@H]1O | 3.06%
CCOc1ccc(NC(=O)Nc2cc(C)on2)cc1 | -27.8%
O=C(O)CSCC(=O)Nc1ccc(C(F)(F)F)cc1 | -14.8%
Cc1ccc(C(=O)N/C(=C\c2cn(C)c3ccccc23)C(=O)N2CCN(C)CC2)cc1 | 1.64%
COc1ccc(N=C2C=CC(=O)O2)cc1 | 11.2%
CCOc1cccc(=O)c2c(C)n(CC3CCCO3)c(C)c12 (centres undefined) | -12.3%
CN1CCOC1c1ccc(C2OCCN2C)cc1 (centres undefined) | 4.93%
O=C(CCC(=O)OCC(F)(F)C(F)F)NCc1ccccc1 | 108% (active)
CCCc1cc(=O)n2[nH]c(C)c(-c3ccc(Cl)cc3)c2n1 | 13.7%
Cc1ccc(SC(CC(=O)c2ccc(C(C)(C)C)cc2)C(=O)O)cc1 (centres undefined) | -15.1%
Cc1nc2c(C(=O)NCc3ccc4c(c3)OCO4)c[nH]n2c(=O)c1Cc1ccccc1F | 53.2% (active)
COc1ccc(NC(=O)CSc2nnnn2-c2cccc(OC)c2)cc1 | 8.16%
CC(Nc1ccc([N+](=O)[O-])cc1[N+](=O)[O-])c1ccccc1 (centres undefined) | 61.4% (active)
Cc1ccc(S(=O)(=O)/N=C(\CN2CCOCC2)N2CCOCC2)cc1 | 12.5%
COc1ccc(OC)c(CNC(=O)Cn2nc(C)c3c(C)n(-c4ccc(C)cc4)nc3c2=O)c1 | 9.58%
COc1cc(CNCc2cccs2)cc(Br)c1OC | 4.12%
CCOC(=O)N1CCN(C(=O)Cn2cnc3ccccc3c2=O)CC1 | 72.2% (active)
CC1=C(C(N)=O)C(c2sccc2C)n2nnnc2N1 (centres undefined) | -23.7%

Compound | inhibition
COc1ccc(NC(=O)C(=O)NCC(=O)Nc2cccc(C(F)(F)F)c2)cc1 | 55.4% (active)
CCCCn1c(N)c(N(CC(C)C)C(=O)CN(C)S(=O)(=O)c2ccc(F)cc2)c(=O)[nH]c1=O | -2.99%
O=C(CC1N=C2c3ccccc3N=C(SCc3ccccc3Cl)N2C1=O)NCc1ccco1 (centres undefined) | 89.4% (active)
CNC(=O)C[C@H]1C(=O)N(Cc2ccccc2)C[C@@H]1CSC | -10.7%
Cc1cc(C)nc(NC2=NCC(=O)N2c2ccc(Cl)cc2)n1 | 10.7%
Cc1cc([N+](=O)[O-])ccc1NS(=O)(=O)c1ccccc1 | 17.8%
COc1cc(CC(=O)NCc2cccs2)cc(OC)c1OC | 63.8% (active)
O=C1c2cccc3c([N+](=O)[O-])ccc(c23)C(=O)N1CC1CCCO1 (centres undefined) | 87.2% (active)
CN(C)CCCO/N=C(\c1ccccc1)c1ccncc1 | 1.7%
Cc1ccc(C)c(C(=O)COC(=O)Cn2[nH]c(=O)c3ccccc3c2=O)c1 | 6.49%
COCCCNC(=O)C1CCC(CNS(=O)(=O)c2ccc(OC)cc2)CC1 (centres undefined) | 5.65%
O=C(NCc1ccncc1)c1cccc(NS(=O)(=O)c2ccc(F)c(F)c2)c1 | -1.96%
N=C1C(c2nc3ccccc3s2)=C(O)CN1NC(=O)c1ccc([N+](=O)[O-])cc1 | 18.1%
CCCN(CCc1ccccc1)C1CCc2c(O)cccc2C1 (centres undefined) | -13%
O=C(NC(=S)Nc1ccccc1N1CCCCC1)c1ccc(F)cc1 | -90.3%
CCOP(=O)(OCC)C(Nc1cccc(C)c1)c1ccc(F)cc1 (centres undefined) | -6.82%
CCNC(=O)NNC(=O)C1CC(c2cccs2)=NO1 (centres undefined) | 0.63%
COCC(C)n1c(SCC(=O)NC2CCCCC2C)nc2ccccc2c1=O (centres undefined) | 6.09%
CCc1ccc(C(=O)NC(=S)Nc2ccccc2N2CCOCC2)cc1 | 125% (active)
CC1CN/C(=C\C(=O)c2ccc(Br)cc2)C(=O)N1 (centres undefined) | 12.3%
CCCCn1c(N)c(N(CCC(C)C)C(=O)COC(=O)c2ccc(CC)cc2)c(=O)[nH]c1=O | -14.7%
O=C(Nc1cccn(Cc2c(Cl)cccc2Cl)c1=O)c1ccc(Cl)cc1 | -7%
O=C(NCCC1=CCCCC1)c1ccc(-n2cncn2)cc1 | -5.9%

Compound | inhibition
Cn1nnc2cc(C(=O)NCCC3=CCCCC3)ccc21 | 69% (active)
COC(=O)c1ccc(OC(=O)c2nn(C)cc2Cl)c(OC)c1 | 90.2% (active)
CNC(=O)/C(=C\C=C\c1ccccc1)NC(=O)c1ccc([N+](=O)[O-])cc1 | 4.28%
O=C1c2ccccc2C2=Nc3ccccc3SC(c3ccccc3F)C12 (centres undefined) | -94.9%
COc1ccc(CCNC(=O)C2CCN(c3nn4c(=O)cc(C)nc4s3)CC2)cc1OC | -3.66%
Cc1cccc(N2CCN(C(=O)c3cnn4c(C(F)F)cc(-c5ccccc5)nc34)CC2)c1C | -11.8%
O=[N+]([O-])c1ccc(NS(=O)(=O)c2ccccc2)c(Cl)c1 | 55.9% (active)
Cc1ccc(-n2cc3ccc([N+](=O)[O-])cc3n2)cc1 | -2.01%
CC(=O)Oc1c(C(=O)c2nnc(C)o2)c(=O)n(Cc2ccccc2)c2ccccc12 | -18.6%
O=C(CCNC(=O)Cn1ccc2ccccc2c1=O)NCCC1=CCCCC1 | -1.26%
COC(=O)c1ccc(/C=C2/C(=O)Oc3ccccc32)cc1 | 1.02%
O=C(CCCn1c(=O)c2sccc2n(CC(=O)NCC2CCCO2)c1=O)NCc1ccco1 (centres undefined) | -17.3%
Cc1onc(-c2c(F)cccc2Cl)c1C(=O)N(C)CC(=O)Nc1cccc(F)c1 | 5.08%
Cc1ccc(NS(=O)(=O)c2ccc(N/N=C/c3ccccc3OCC(=O)O)c([N+](=O)[O-])c2)c(C)c1 | 63.5% (active)
COc1ccc(S(=O)(=O)N2CCOCC2)cc1NC(=O)CSc1cc(C)ccc1C | 1.57%
CCC(C)[C@H](NC(=O)N1CCn2c1nc1ccccc12)C(=O)NCc1ccc(OC)cc1 (some centres undefined) | 52.2% (active)
Cc1nn2c3ccccc3nc2n(C)c1=O | 83.2% (active)
COc1ccccc1N(C)S(=O)(=O)c1ccc(Cl)c(C(=O)N2CCC(C(N)=O)CC2)c1 | 17.1%
COc1ccc(C)cc1NC(=O)Nc1ccccc1SC | 23.5%
Cc1cc(=O)oc2c(C(=O)c3ccccc3)c(OCC(N)=O)ccc12 | 21.9%
CN(C)CCCN(Cc1cc2cc3c(cc2[nH]c1=O)OCCO3)C(=O)NC1CCCCC1 | -6.7%
CN(Cc1ccc(CNC[C@H]2O[C@@H](n3cnc4c(N)ncnc43)[C@H](O)[C@@H]2O)o1)S(C)(=O)=O | 15.6%
Cc1ccccc1N1CCN(Cc2nc(Cc3ccccc3F)no2)CC1 | 10.3%
